This note sets out measurements from PubChem BioAssay.

Structures are written as SMILES. Active and inactive are the calls of the source.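 Rule for the calls, unless noted: active = inhibition of the reporter signal at or above 50%; inactive = inhibition below 50%.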

Experiment [1] can be described thus: inhibitors of TNFa-induced NFkB p65 translocation, primary screen, imaging, HUVEC, MLSMR starter and 10KST1 sets (AID 438;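 active = inhibition above 20% together with a positive visual image hit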;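 note: compound added about 3h40 before a 20 min TNFalpha stimulation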;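 for inhibition: signal is the nuclear over cytoplasmic p65 intensity ratio per well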). The note with it: HUVEC TNFa-induced p65 nuclear translocation; cell count: measured here: nuclei count (cytotoxicity indicator), at 2.08 µM; inhibition: at 2 µM, stronger effect = higher value, 0% TNFa-plus-vehicle, 100% no-TNFa wells.
Experiment [2] is described as follows: inhibitors of mutant huntingtin aggregation, primary screen, imaging, exon1htt(103Q)mCFP cells, high-content imaging (AID 483;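 active = visual image review flags a hit and inhibition of aggregation exceeds 20%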;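 note: compound exposure lasted 3 days before fixation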;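 for nuclei count: percent of the per-plate median nuclei count of sample wells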). The note with it: exon1htt(103Q)mCFP cell line, aggregate imaging, at 2 µM; inhibition of aggregation: stronger effect = higher value; nuclei count: measured here: cell count, toxicity.
Experiment [3] in a line: inhibitors of E-selectin induction by TNFa, primary screen, imaging, HUVEC, immunofluorescence, MLSMR starter and 10KST1 sets (AID 487;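 active = visually confirmed hit in the image check and inhibition above 20%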;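 for inhibition: signal is fraction of cell area covered by stained E-selectin grains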;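 for nuclei count: 100% = median nuclei count of all wells on the same plate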). The note with it: HUVEC TNFalpha-induced E-selectin immunofluorescence imaging, at 2 µM; inhibition: stronger effect = higher value; nuclei count: measured here: cell number, toxicity.
Experiment [4] addresses Voltage-gated potassium channel subunit beta-2 (Rattus norvegicus) (UniProt P62483). Put plainly: KvBeta enzyme negative modulators, primary screen, biochemical, NADPH fluorescence (AID 622;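 active = fluorescence slope higher than the sample average by over 3 SD, cut at about -0.22 in these data, passing the limit was not always enough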;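 note: slope of raw intensity against log time taken from 70 to 1610 s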). The note with it: recombinant KvBeta, 4-cyanobenzaldehyde reduction, at 10 µM, stronger effect = higher value.
For experiment [5] the target is unchanged. Put plainly: KvBeta positive modulators, primary screen, biochemical, NADPH fluorescence (AID 623;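 active = NADPH fluorescence slope more negative than the mean of all samples by about 3 SD, 99.7% confidence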;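 note: fluorescence intensity change per second fitted from 20 to 320 s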). The following applies: Recombinant KvBeta, NADPH fluorescence decrease slope, 10 min; at 10 µM; stronger effect = lower value.
The target in experiment [6] is Alpha-2C adrenergic receptor (Homo sapiens) (UniProt P18825). Kind of experiment: modulators of alpha2C/GIRK thallium flux, primary screen, cell-based, HEK293 alpha2C/GIRK1/2 (AID 624;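 active = fluorescence slope after compound addition differing from the mean of all screened samples at 99.7% confidence, in either direction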;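 note: slope of fluorescence ratio to pre-addition baseline per second over 15 to 24 s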). The note with it: thallium flux BTC fluorescence, at 10 µM, actives lie on both sides.
Experiment [7] can be described thus: inhibitors of Sendai virus-induced IRF3 signaling, primary screen, TLR/RLR signaling modifier project, cell-based, Sendai virus stimulus, luciferase, 10K MLSCN set (AID 602276;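 active = inhibition at or above 50% at 10 µM; inactive = inhibition below 50%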;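 note: firefly luciferase from ISG56 promoter only with Renilla not read in this screen; 0% = Sendai virus plus DMSO and 100% = medium plus DMSO without virus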). The following applies: HEK293 RL24 IRF3 luciferase reporter, at 10 µM, stronger effect = higher value.
Experiment [8] can be described thus: inhibitors of poly I:C-induced TLR3 signaling, primary screen, cell-based, poly I:C stimulus, luciferase, 10K MLSCN set (AID 602277). The following applies: HEK293-TLR3 RL24 IRF3 luciferase reporter, at 10 µM, stronger effect = higher value. For orientation: In a reporter assay the amount or activity of a reporter protein is the signal.

Chain of Alpha-2C adrenergic receptor (Homo sapiens) (P18825 whole entry, looked up): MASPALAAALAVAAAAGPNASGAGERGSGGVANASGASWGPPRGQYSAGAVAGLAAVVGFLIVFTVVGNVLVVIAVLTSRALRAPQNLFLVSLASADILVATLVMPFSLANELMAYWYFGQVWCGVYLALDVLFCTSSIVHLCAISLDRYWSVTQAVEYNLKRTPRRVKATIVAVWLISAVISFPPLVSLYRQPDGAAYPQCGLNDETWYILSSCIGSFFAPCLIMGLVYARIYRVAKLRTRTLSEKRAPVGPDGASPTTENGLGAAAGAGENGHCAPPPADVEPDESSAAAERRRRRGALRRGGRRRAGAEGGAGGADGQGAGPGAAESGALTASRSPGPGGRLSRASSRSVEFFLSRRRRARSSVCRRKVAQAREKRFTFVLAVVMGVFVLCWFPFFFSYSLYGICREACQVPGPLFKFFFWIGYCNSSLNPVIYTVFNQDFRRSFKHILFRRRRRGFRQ
Chain of Voltage-gated potassium channel subunit beta-2 (Rattus norvegicus) (P62483 whole entry, looked up): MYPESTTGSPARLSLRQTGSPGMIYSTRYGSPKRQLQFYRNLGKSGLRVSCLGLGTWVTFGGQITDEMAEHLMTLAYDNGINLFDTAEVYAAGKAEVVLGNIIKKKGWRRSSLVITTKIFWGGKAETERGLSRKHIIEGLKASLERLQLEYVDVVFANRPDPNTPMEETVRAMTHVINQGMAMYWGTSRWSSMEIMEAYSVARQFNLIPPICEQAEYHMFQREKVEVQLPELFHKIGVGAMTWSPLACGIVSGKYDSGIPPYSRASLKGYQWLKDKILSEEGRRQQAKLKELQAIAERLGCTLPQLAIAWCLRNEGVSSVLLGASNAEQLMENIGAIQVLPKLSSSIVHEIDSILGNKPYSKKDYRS

Consider `O=C(O)C1CC(=O)N(CCOc2ccccc2)C1` (centres undefined), for which, in experiment [1], the cell count came to 407. The inhibition in experiment [1] is 4.7% (inactive); in experiment [3], -59.8% (inactive); in experiment [7], 0.323% (inactive); in experiment [8], 15.8% (inactive). Further, the inhibition of aggregation in experiment [2] was 10.8% (inactive). For the same molecule, the results for the nuclei count in experiment [2] and in experiment [3] were 86.7% and 101%, respectively. Moreover, the fluorescence slope in experiment [4] is -0.41 (inactive). Also, the NADPH fluorescence slope in experiment [5] was 4.3e-05 (inactive). Moreover, the slope in experiment [6] was 0.00593 (inactive).
For the molecule `CCOC(=O)N1CCC(NC(=O)c2cc(C(=O)NC3CCCC3)ccc2CO)CC1`, in experiment [1], the cell count was found to be 467. Besides, the inhibition in experiment [1] is 0.8% (inactive); in experiment [3] it was -14.1% (inactive); in experiment [7], 11.2% (inactive); in experiment [8], 32% (inactive). In experiment [2], the inhibition of aggregation was 14.4% (inactive). Further, the nuclei count in experiment [2] is 58.4%; in experiment [3], 106%. In addition, the fluorescence slope in experiment [4] was -0.535 (inactive). In addition, the NADPH fluorescence slope in experiment [5] is -5.1e-05 (inactive). The slope in experiment [6] is 0.00598 (inactive).
On to `CCOC(=O)c1[nH]c(C)c(C(=O)NCC2CCCO2)c1C` (centres undefined), for which, in experiment [1], the cell count was determined as 390. Further, the inhibition in experiment [1] was 2.8% (inactive); in experiment [3], -13.6% (inactive); in experiment [7], 8.72% (inactive); in experiment [8] it was 14.8% (inactive). Moreover, in experiment [2], the inhibition of aggregation is 5.8% (inactive). The nuclei count in experiment [2] amounted to 103%; in experiment [3], 86.3%. For the same molecule, the fluorescence slope in experiment [4] is -0.608 (inactive). Further, the NADPH fluorescence slope in experiment [5] was -7.6e-06 (inactive). Further, the slope in experiment [6] was 0.00577 (inactive).
Turning to `CCOc1ccc(C(=O)Nc2ccc(N3CCN(C)CC3)cc2)cc1Br`, the cell count in experiment [1] turned out to be 434. The inhibition in experiment [1] is 3.4% (inactive); in experiment [3] it was 6.4% (inactive); in experiment [7], -15.1% (inactive); in experiment [8], -22.4% (inactive). Besides, the inhibition of aggregation in experiment [2] is 0.4% (inactive). Also, the nuclei count is 95.5% in experiment [2] and 89.5% in experiment [3]. Moreover, the fluorescence slope in experiment [4] is -0.571 (inactive). The NADPH fluorescence slope in experiment [5] was -3.6e-05 (inactive). In addition, the slope in experiment [6] was 0.00342 (inactive).
For the molecule `Nc1nc(N2CCCCC2)nc(N(c2ccccc2)c2ccccc2)n1`, the cell count in experiment [1] amounted to 710. Also, the inhibition in experiment [1] is -2.9% (inactive); in experiment [3] it was -33% (inactive); in experiment [7], 10.2% (inactive); in experiment [8], 34.4% (inactive). The inhibition of aggregation in experiment [2] was 23.2% (inactive). For the same molecule, the figures for the nuclei count in experiment [2] and in experiment [3] were 88% and 91.6%, respectively. Further, the fluorescence slope in experiment [4] is -0.544 (inactive). Also, the NADPH fluorescence slope in experiment [5] was -5.4e-05 (inactive). Moreover, the slope in experiment [6] was 0.00708 (inactive).
Consider `O=C(NCc1cccs1)c1cc2c(s1)CCCC2`, for which the cell count in experiment [1] stood at 377. For the same molecule, the inhibition in experiment [1] was -16.3% (inactive); in experiment [3], -21.4% (inactive); in experiment [7], -44.6% (inactive); in experiment [8], -105% (inactive). Moreover, the inhibition of aggregation in experiment [2] was 5.1% (inactive). Moreover, the nuclei count in experiment [2] was 89.1%; in experiment [3], 126%. Moreover, the fluorescence slope in experiment [4] is -0.479 (inactive). Besides, the NADPH fluorescence slope in experiment [5] is 6e-05 (inactive). Moreover, in experiment [6], the slope is 0.0052 (inactive).
Turning to `CCN1CCN(c2ncc(C(=O)N3CCN(c4ccccc4OC)CC3)c3ccccc23)CC1`, the cell count in experiment [1] came to 315. Further, the inhibition in experiment [1] is -2.5% (inactive); in experiment [3], 13.2% (inactive); in experiment [7], 0.246% (inactive); in experiment [8], 31.7% (inactive). Besides, the inhibition of aggregation in experiment [2] is 0.9% (inactive). Further, the nuclei count in experiment [2] is 97.8%; in experiment [3], 96.4%. Also, the fluorescence slope in experiment [4] is -0.466 (inactive). In experiment [5], the NADPH fluorescence slope was -4.4e-05 (inactive). For the same molecule, the slope in experiment [6] is 0.00623 (inactive).
As to `O=S(=O)(c1ccc2c(c1)OCCO2)N1CCN(Cc2ccc3c(c2)OCO3)CC1`, the cell count in experiment [1] was 632. Further, the inhibition in experiment [1] was 1.9% (inactive); in experiment [3] it was -24.5% (inactive); in experiment [7], 9.49% (inactive); in experiment [8], 25.6% (inactive). For the same molecule, in experiment [2], the inhibition of aggregation was 0.7% (inactive). Also, the nuclei count in experiment [2] is 100%; in experiment [3], 113%. Further, in experiment [4], the fluorescence slope was -0.345 (inactive). The NADPH fluorescence slope in experiment [5] is -5.1e-05 (inactive). Besides, the slope in experiment [6] was 0.00449 (inactive).
In the case of `Fc1ccc(-c2ccc(-c3nn4c(-c5ccco5)nnc4s3)o2)cc1`, in experiment [1], the cell count stood at 243. In addition, the inhibition in experiment [1] was -2.4% (inactive); in experiment [3], -25.8% (inactive); in experiment [7], -5.55% (inactive); in experiment [8], -13.1% (inactive). In addition, the inhibition of aggregation in experiment [2] was 1.7% (inactive). For the same molecule, the values for the nuclei count in experiment [2] and in experiment [3] were 92.7% and 101%, respectively. Also, in experiment [4], the fluorescence slope is -0.394 (inactive). Further, the NADPH fluorescence slope in experiment [5] is -3e-05 (inactive). Also, the slope in experiment [6] was 0.00935 (inactive).
For `CCSc1nnc(NC(=O)c2ccccn2)s1`, the cell count in experiment [1] was 351. Besides, the inhibition in experiment [1] was 2.9% (inactive); in experiment [3], 21.4% (inactive); in experiment [7], 4.15% (inactive); in experiment [8] it was 15.7% (inactive). The inhibition of aggregation in experiment [2] was 13.2% (inactive). The nuclei count in experiment [2] was found to be 85.6%; in experiment [3], 102%. Moreover, in experiment [4], the fluorescence slope is -0.583 (inactive). In addition, the NADPH fluorescence slope in experiment [5] was 3.3e-06 (inactive). For the same molecule, the slope in experiment [6] was 0.00493 (inactive).
Consider `Cc1cc(N2CCC3(CC2)OCCO3)n2nc(C)c(-c3ccc(Cl)cc3)c2n1`, for which, in experiment [1], the cell count was 495. Besides, the inhibition in experiment [1] was -19.7% (inactive); in experiment [3], -11.4% (inactive); in experiment [7] it was 12.3% (inactive); in experiment [8] it was 12.1% (inactive). Further, in experiment [2], the inhibition of aggregation was -48.2% (inactive). Also, the results for the nuclei count in experiment [2] and in experiment [3] were 61.2% and 94.7%, respectively. The fluorescence slope in experiment [4] is -0.544 (inactive). Further, the NADPH fluorescence slope in experiment [5] is 7.5e-07 (inactive). For the same molecule, in experiment [6], the slope is 0.00741 (inactive).
Turning to `COC(=O)CSc1nnc(-c2cccs2)n1-c1ccc(Cl)cc1`, in experiment [1], the cell count worked out at 347. Moreover, the inhibition in experiment [1] was 12.8% (inactive); in experiment [3] it was -50.2% (inactive); in experiment [7], 17% (inactive); in experiment [8] it was 15.7% (inactive). In addition, the inhibition of aggregation in experiment [2] was 10.2% (inactive). Moreover, the nuclei count in experiment [2] turned out to be 106%; in experiment [3], 119%. The fluorescence slope in experiment [4] is -0.482 (inactive). Also, in experiment [5], the NADPH fluorescence slope was -1.6e-05 (inactive). In addition, the slope in experiment [6] is 0.00413 (inactive).
As for `COc1ccc(-n2c(Cc3cccn3C)nnc2SCC(=O)Nc2ccccc2)cc1`, the cell count in experiment [1] is 527. Further, the inhibition in experiment [1] is -11.3% (inactive); in experiment [3], -20.6% (inactive); in experiment [7], 15.3% (inactive); in experiment [8], 36.7% (inactive). The inhibition of aggregation in experiment [2] was 6.5% (inactive). The nuclei count worked out at 79.8% in experiment [2] and 116% in experiment [3]. Also, the fluorescence slope in experiment [4] was -0.55 (inactive). Further, in experiment [5], the NADPH fluorescence slope was -2.9e-05 (inactive). In addition, the slope in experiment [6] is 0.00572 (inactive).
As to `Cc1ccc(N=Cc2ccc[nH]2)c(O)c1`, in experiment [1], the cell count was 438. The inhibition is 4.9% (inactive) in experiment [1], 7% (inactive) in experiment [3], -10% (inactive) in experiment [7] and -22.4% (inactive) in experiment [8]. In addition, the inhibition of aggregation in experiment [2] is 18.3% (inactive). The results for the nuclei count in experiment [2] and in experiment [3] were 108% and 112%, respectively. In experiment [4], the fluorescence slope is -0.373 (inactive). In experiment [5], the NADPH fluorescence slope was -2.1e-06 (inactive). For the same molecule, in experiment [6], the slope is 0.0076 (inactive).

One may read the inhibition as the drop in the measured response relative to a control, in per cent.
